The nature of test [1]: A549 cell viability effects, profiling panel, calcein-AM fluorescence, 48 h, basal (AID 1162). Also: test concentration not given here. Conditions: higher = more signal.
Test [2] in a line: adipocyte viability effects, profiling panel, cell-based, 3T3-L1 adipocytes, calcein-AM fluorescence, 48 h, basal (AID 1163). Also: test concentration not given here. The note with it: 3T3-L1 adipocytes viability, higher = more signal.
The nature of test [3]: HepG2 cell viability effects, profiling panel, calcein-AM fluorescence, 48 h, basal (AID 1164). Also: test concentration not given here. The note with it: higher = more signal.
Test [4] is described as follows: MM1S cell viability effects, profiling panel, calcein-AM fluorescence, 48 h, basal (AID 1165).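 Also: viability of MM1S multiple myeloma cells under basal unstimulated conditions; test concentration not given here.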 The note with it: higher = more signal.
The nature of test [5]: basal RPMI8226 viability, no added stimulus, profiling panel, cell-based, calcein-AM fluorescence, 48 h, PK04 Diversity Set (AID 1166).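 Also: cells grown under basal conditions without added stimulus; test concentration not given here.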 Conditions: RPMI8226 myeloma viability, higher = more signal.
The nature of test [6]: basal HepG2 mitochondrial membrane potential changes, profiling panel, cell-based, JC-1 fluorescence, 24 h, 100 nL compound (AID 1167). Also: test concentration not given here. The note with it: higher = more signal.
A short description of test [7]: basal 3T3-L1 adipocyte mitochondrial potential changes, profiling panel, cell-based, JC-1 fluorescence, 3T3-L1 adipocytes, 24 h, 100 nL compound (AID 1168). Also: test concentration not given here. The note with it: JC-1 mitochondrial fluorescence, higher = more signal, called active from +8 up or from −8 down.
The nature of test [8]: basal RPMI8226 mitochondrial membrane potential changes, profiling panel, cell-based, JC-1 fluorescence, 24 h, 100 nL compound (AID 1169). Also: test concentration not given here. The note with it: RPMI8226 myeloma, JC-1 mitochondrial potential fluorescence, higher = more signal.
Test [9] can be described thus: basal MM1S mitochondrial membrane potential changes, profiling panel, cell-based, JC-1 fluorescence, 24 h, 100 nL compound (AID 1170). Also: test concentration not given here. The note with it: higher = more signal.
Test [10] is described as follows: A549 lung cancer cell viability effects, profiling panel, resazurin fluorescence, 24 h, PK04 Diversity Set (AID 1171). Also: test concentration not given here. The note with it: higher = more signal, called active from +8 up or from −8 down. A general note: Resazurin is reduced to fluorescent resorufin, in cell work by metabolically active cells.
Test [11] is described as follows: HepG2 liver cancer cell viability effects, profiling panel, resazurin fluorescence, 24 h, PK04 Diversity Set (AID 1172). Also: test concentration not given here. Conditions: higher = more signal.
Test [12] can be described thus: basal S. cerevisiae growth modulation, no modifier, primary screen, OD600, strain BY4716, 24 h, basal condition (AID 1173). Conditions: OD600, 24 h, higher = more signal, called active from +8 up or from −8 down.
Test [13] in a line: MM1S myeloma cell viability, profiling panel, resazurin fluorescence, basal, 24 h, PK04 Diversity Set (AID 1174). Also: test concentration not given here. The note with it: higher = more signal, called active from +8 up or from −8 down.
Test [14] deals with Dihydroorotate dehydrogenase (quinone), mitochondrial (Plasmodium falciparum (isolate 3D7)) (UniProt Q08210). The test can be described thus: PfDHODH enzyme inhibitors, primary screen, biochemical, C-terminal His tag, absorbance 600 nm (AID 1175).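 Also: recombinant parasite enzyme with a five histidine tag at its C terminus; test concentration not given here.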 Conditions: DCIP absorbance 600 nm, higher = more signal, called active from +8 up or from −8 down.
Test [15] in a line: P. aeruginosa biofilm formation inhibitors, primary screen, strain PAO1, LB-PBS medium, absorbance 600 nm (AID 1176). Also: test concentration not given here. Conditions: P. aeruginosa PAO1 growth/biofilm, A600, 12 h; higher = more signal.
Test [16] in a line: S. cerevisiae RM11-1a growth modifiers, primary screen, strain RM11-1a, OD600, basal, 24 h (AID 1177).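 Also: cultures grown under basal conditions with no added stressor; test concentration not given here.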 The note with it: OD600, 24 h, higher = more signal, called active from +8 up or from −8 down.
A short description of test [17]: E. coli acrAB mutant growth effects, primary screen, E. coli filamentation inducers, strain DRC39, OD650, 24 h (AID 1178).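 Also: growth measured as culture turbidity by optical density at 650 nm; test concentration not given here.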 The note with it: higher = more signal, called active from +8 up or from −8 down.
Test [18] can be described thus: E. coli acrAB mutant growth effects, primary screen, E. coli filamentation inducers, strain DRC39, OD650, 48 h (AID 1179).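 Also: screen aims at cell division blockers that make cells filament.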 Conditions: E. coli DRC39 delta-acrAB growth, higher = more signal, called active from +8 up or from −8 down.
Test [19] is described as follows: RPMI8226 myeloma cell viability, profiling panel, resazurin fluorescence, basal, 24 h, PK04 Diversity Set (AID 1180).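 Also: RPMI8826 multiple myeloma cell line at 5000 cells per well; test concentration not given here.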 The note with it: higher = more signal.
Test [20] has as its target E3 ubiquitin-protein ligase XIAP (Homo sapiens) (UniProt P98170). The test can be described thus: XIAP binders, primary screen, biophysical, small-molecule microarray, fluorescence 635 nm (AID 1181).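 Also: score merges 667 nm emission and signal to noise over triplicate slides.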 The note with it: small-molecule microarray binding, higher = more signal.

Active and inactive are the calls of the source. Unless noted, no rule for the calls is given here.

E3 ubiquitin-protein ligase XIAP (Homo sapiens), sequence (P98170 whole entry, looked up): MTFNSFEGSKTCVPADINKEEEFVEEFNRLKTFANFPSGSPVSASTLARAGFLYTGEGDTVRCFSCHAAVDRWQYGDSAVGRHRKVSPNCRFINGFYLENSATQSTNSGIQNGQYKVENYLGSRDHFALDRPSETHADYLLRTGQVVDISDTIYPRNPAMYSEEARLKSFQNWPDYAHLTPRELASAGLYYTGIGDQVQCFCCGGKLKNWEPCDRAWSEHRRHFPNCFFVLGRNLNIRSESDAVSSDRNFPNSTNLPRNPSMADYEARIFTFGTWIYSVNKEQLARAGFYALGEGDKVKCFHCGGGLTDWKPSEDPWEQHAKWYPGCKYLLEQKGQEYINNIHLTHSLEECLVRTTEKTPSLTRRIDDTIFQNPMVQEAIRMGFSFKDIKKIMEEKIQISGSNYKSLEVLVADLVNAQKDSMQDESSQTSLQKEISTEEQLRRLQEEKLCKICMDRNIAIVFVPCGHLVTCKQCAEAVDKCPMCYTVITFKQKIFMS
Dihydroorotate dehydrogenase (quinone), mitochondrial (Plasmodium falciparum (isolate 3D7)), sequence (Q08210 whole entry, looked up): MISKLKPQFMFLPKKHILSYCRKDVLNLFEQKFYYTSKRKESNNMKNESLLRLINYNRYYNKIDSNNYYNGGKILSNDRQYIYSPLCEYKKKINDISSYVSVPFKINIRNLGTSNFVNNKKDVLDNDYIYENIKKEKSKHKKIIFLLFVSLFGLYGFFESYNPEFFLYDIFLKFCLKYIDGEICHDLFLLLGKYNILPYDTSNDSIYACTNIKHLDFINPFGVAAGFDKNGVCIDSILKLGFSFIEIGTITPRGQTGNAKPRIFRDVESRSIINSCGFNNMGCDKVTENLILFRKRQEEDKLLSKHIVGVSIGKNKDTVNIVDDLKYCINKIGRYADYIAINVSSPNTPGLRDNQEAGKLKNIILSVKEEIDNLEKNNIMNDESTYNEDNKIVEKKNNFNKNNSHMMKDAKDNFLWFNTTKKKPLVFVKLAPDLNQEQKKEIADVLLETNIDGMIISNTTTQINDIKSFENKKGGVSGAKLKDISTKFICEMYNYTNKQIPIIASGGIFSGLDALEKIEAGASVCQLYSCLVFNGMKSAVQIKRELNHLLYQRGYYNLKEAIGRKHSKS

As to `[N-]=[N+]=Nc1ccccc1C[C@]1(C(=O)NCCN2CCOCC2)COC(c2ccc(OCCCO)cc2)=N1`, the z-score was 1.84 in [1]; 0.0471 in test [2]; 1.31 in [3]; 0.534 in test [4]; 0.586 in test [5]; 0.157 in [6]. The z-score in [7] is 0.959 (inactive); in [8] it was -0.264; in test [9] it was -0.422; in test [10] it was 0.887 (inactive); in [11] it was 1.14; in test [12] it was -1.84 (inactive). Further, the z-score in test [13] was 0.892 (inactive); in test [15], 0.289 (inactive); in test [16], -0.71 (inactive); in test [17], 0.947 (inactive); in test [18], 0.361 (inactive); in test [19], 1.13. Besides, the composite z-score in test [14] is 0.137 (inactive); in test [20], -0.237.

Consider `CC(CO)N1C(=O)[C@]2(C)C3C(=O)OCCC/C=C\[C@H]3OC23C=CCN(c2ccc(Cl)cc2)C(=O)[C@@H]13` (stereo not given in full), for which the z-score in test [1] was 0.592; in [2] it was -0.329; in test [3], 0.94; in [4], 1.77; in test [5] it was 0.202; in test [6] it was 1.19. The z-score was 0.204 (inactive) in test [7]; -0.765 in [8]; -0.302 in test [9]; -0.0794 (inactive) in test [10]; -0.342 in test [11]; 0.317 (inactive) in test [12]. The z-score in [13] is 0.28 (inactive); in test [15], -0.264 (inactive); in test [16] it was -0.354 (inactive); in [17] it was 0.351 (inactive); in test [18], 0.779 (inactive); in test [19], 0.499. The composite z-score was -0.924 (inactive) in test [14] and 0.834 in [20].

On to `CCCCC(CC)C(O)C1C=CC2C(=O)N(C)C(=O)C2N1Nc1ccccc1` (stereo not given), for which the z-score in test [1] is -0.959; in test [2], -1.12; in test [3], -0.195; in test [4] it was -0.0591; in test [5] it was -0.885; in [6], -1.02. The z-score in test [7] was -1.03 (inactive); in [8] it was -0.3; in [9], -0.348; in test [10] it was -0.83 (inactive); in test [11] it was -0.339; in test [12], -0.027 (inactive). The z-score in test [13] was -0.916 (inactive); in test [15] it was 0.723 (inactive); in test [16] it was 0.468 (inactive); in [17], -0.861 (inactive); in test [18], -0.389 (inactive); in test [19] it was -0.97. Moreover, the composite z-score in [14] was -0.206 (inactive); in [20] it was 0.0297.

For the compound `CC(C)[Si](C#C[Si](C(C)C)(C(C)C)C(C)C)(O[C@H](c1ccccc1)c1cn(Cc2ccccc2)nn1)C(C)C`, the z-score is -0.491 in test [1]; -0.224 in [2]; 0.732 in test [3]; 1.01 in test [4]; 0.798 in [5]; 1.63 in test [6]. The z-score in test [7] is -0.703 (inactive); in test [8], 0.294; in test [9], -0.888; in test [10], 1.77 (inactive); in test [11], 0.918; in test [12], 1.6 (inactive). Besides, the z-score in test [13] is 0.869 (inactive); in test [15], 0.0885 (inactive); in [16], 1.14 (inactive); in test [17] it was -0.177 (inactive); in test [18], 0.662 (inactive); in test [19] it was 1.43. Also, the composite z-score in test [14] is 0.367 (inactive); in [20] it was 0.0368.

Consider `COC(=O)C1(CC(C)C)C=C2C(=C(c3ccccc3)C(=O)C2C)CN1` (stereo not given), for which the z-score is -0.837 in [1]; -0.16 in test [2]; 0.0661 in test [3]; 0.601 in test [4]; -0.12 in test [5]; 0.0103 in [6]. For the same compound, the z-score is -1.81 (inactive) in test [7]; -0.604 in test [8]; -1.1 in [9]; -0.614 (inactive) in [10]; -1.21 in [11]; 0.397 (inactive) in [12]. Moreover, the z-score in test [13] was -2.14 (inactive); in [15] it was 0.647 (inactive); in test [16] it was 0.168 (inactive); in test [17] it was -0.33 (inactive); in test [18] it was 0.208 (inactive); in test [19] it was -1.27. Besides, the composite z-score in test [14] is -1.58 (inactive); in test [20] it was -0.0133.

As for `COC(=O)[C@@]1(Cc2ccc(F)cc2)[C@H]2c3cc(C(=O)N(C)C)n(Cc4ccc(OC(F)(F)F)cc4)c3C[C@H]2CN1C(=O)c1ccccc1`, the z-score was -0.524 in test [1]; -0.859 in [2]; -0.51 in [3]; -0.225 in test [4]; 0.218 in test [5]; -0.0759 in [6]. The z-score in test [7] is -0.392 (inactive); in test [8], -0.0137; in test [9], -0.276; in test [10], -0.914 (inactive); in test [11], -0.674; in [12], 0.825 (inactive). Moreover, the z-score in test [13] is -0.933 (inactive); in test [15] it was 0.604 (inactive); in test [16], 0.245 (inactive); in [17] it was -0.586 (inactive); in test [18] it was -0.499 (inactive); in test [19], -0.603. In addition, the composite z-score in test [14] was -0.0384 (inactive); in test [20], -0.102.

Consider `COc1cc2c(cc1O)C(C1CC1)N(Cc1cccc(OC(F)(F)F)c1)CC2` (stereo not given), for which the z-score in test [1] was -1.74; in test [2], 0.119; in [3] it was -3.68; in test [4] it was -3.18; in test [5], -2.99; in [6] it was -2.84. Further, the z-score in test [7] is -0.356 (inactive); in test [8] it was -0.686; in test [9], -2.61; in [10], -1.05 (inactive); in test [11], -0.882; in test [12], -5.59 (inactive). Further, the z-score is -3.32 (inactive) in test [13]; -0.0344 (inactive) in [15]; 0.002 (inactive) in test [16]; 0.213 (inactive) in [17]; -0.0239 (inactive) in test [18]; -2.84 in test [19]. The values for the composite z-score in test [14] and in test [20] were -3.64 (inactive) and 0.0674, respectively.

With `Cc1ccc(C(C)CC(O)C2C=CC3C(=O)N(c4ccccc4)C(=O)C3N2Nc2ccccc2)o1` (stereo not given), the z-score was -0.0446 in test [1]; 0.001 in [2]; 0.179 in test [3]; -0.559 in test [4]; -1.69 in test [5]; -1.64 in [6]. In addition, the z-score was -0.279 (inactive) in test [7]; -0.178 in test [8]; -1.71 in test [9]; -0.706 (inactive) in [10]; -1.38 in [11]; -2.27 (inactive) in test [12]. Moreover, the z-score was -1.01 (inactive) in test [13]; 0.574 (inactive) in test [15]; 0.184 (inactive) in [16]; 0.1 (inactive) in [17]; -0.681 (inactive) in test [18]; -0.738 in [19]. Further, the composite z-score was -0.478 (inactive) in test [14] and 0.254 in [20].

As for `Cc1ccc(S[C@]2(C(=O)NCCN3CCOCC3)CC(=O)N(Cc3ccccc3Cl)[C@@H]2c2ccc(CO)cc2I)cc1`, the z-score in [1] was 0.932; in test [2] it was -0.0217; in [3], 0.995; in test [4], -1.62; in test [5], -3.01; in test [6], 1.53. Moreover, the z-score in test [7] was -0.272 (inactive); in test [8], -0.151; in test [9], -1.87; in test [10], -0.817 (inactive); in test [11] it was 0.466; in [12], -3.6 (inactive). The z-score in test [13] is -2.72 (inactive); in [15], 0.379 (inactive); in test [16] it was -1.66 (inactive); in test [17], 0.392 (inactive); in test [18] it was 0.475 (inactive); in test [19], -1.7. Besides, the composite z-score is -0.576 (inactive) in [14] and -0.259 in test [20].
